Measured values: publication PMC11006913
Substitutions are numbered along the chain they refer to.

How the values were obtained:
Experiment in all cases: PBM; 200 nM protein, PBS
Conditions in all cases: dsDNA, one strand shown
[1] = target: T1, NKX2-6 (Homo sapiens, UniProt A6NCS4 118-204)
T1 sequence: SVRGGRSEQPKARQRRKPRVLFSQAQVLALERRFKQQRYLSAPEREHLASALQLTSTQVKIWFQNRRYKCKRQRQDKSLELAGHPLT

[2] = target: T2, SIX6 (Homo sapiens, UniProt O95475 114-200, L167I)
T2 sequence: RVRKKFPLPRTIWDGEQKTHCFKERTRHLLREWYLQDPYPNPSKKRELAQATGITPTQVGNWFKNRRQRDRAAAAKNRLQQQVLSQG

[3] = target: T3, SIX6 (Homo sapiens, UniProt O95475 114-200, L143V)
T3 sequence: T2 sequence with L30V, I54L

[4] = target: T4, SIX6 (Homo sapiens, UniProt O95475 114-200, H141N)
T4 sequence: T2 sequence with H28N, I54L

[5] = target: T5, SIX6 (Homo sapiens, UniProt O95475 114-200, T165P)
T5 sequence: T2 sequence with T52P, I54L

[6] = target: T6, SIX6 (Homo sapiens, UniProt O95475 114-200, L167M)
T6 sequence: T2 sequence with I54M

[7] = target: T7, SIX6 (Homo sapiens, UniProt O95475 114-200, L143M)
T7 sequence: T2 sequence with L30M, I54L

[8] = target: T8, SIX6 (Homo sapiens, UniProt O95475 114-200, L143I)
T8 sequence: T2 sequence with L30I, I54L

[9] = target: T9, SIX6 (Homo sapiens, UniProt O95475 114-200, T165G)
T9 sequence: T2 sequence with T52G, I54L

[10] = target: T10, SIX6 (Homo sapiens, UniProt O95475 114-200, T139Q)
T10 sequence: T2 sequence with T26Q, I54L

[11] = target: T11, SIX6 (Homo sapiens, UniProt O95475 114-200, T165A)
T11 sequence: T2 sequence with T52A, I54L

[12] = target: T12, SIX6 (Homo sapiens, UniProt O95475 114-200, L167V)
T12 sequence: T2 sequence with I54V

[13] = target: PROP1 (Homo sapiens, UniProt O75360 56-141)
PROP1 (Homo sapiens, UniProt O75360 56-141), sequence (O75360 56-141): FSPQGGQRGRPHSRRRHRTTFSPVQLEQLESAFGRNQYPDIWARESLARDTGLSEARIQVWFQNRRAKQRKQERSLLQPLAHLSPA

[14] = target: T13, SIX6 (Homo sapiens, UniProt O95475 114-200)
T13 sequence: T2 sequence with I54L

[15] = target: PROP1 (Homo sapiens, UniProt O75360 56-141, R99H)
PROP1 (Homo sapiens, UniProt O75360 56-141, R99H), sequence (O75360 56-141 R99H): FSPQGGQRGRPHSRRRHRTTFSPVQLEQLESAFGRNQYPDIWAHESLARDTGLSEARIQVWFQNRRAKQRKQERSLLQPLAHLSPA

[16] = target: T14, SIX6 (Homo sapiens, UniProt O95475 114-200, T165I)
T14 sequence: T2 sequence with T52I, I54L

[17] = target: PROP1 (Homo sapiens, UniProt O75360 56-141, F88S)
PROP1 (Homo sapiens, UniProt O75360 56-141, F88S), sequence (O75360 56-141 F88S): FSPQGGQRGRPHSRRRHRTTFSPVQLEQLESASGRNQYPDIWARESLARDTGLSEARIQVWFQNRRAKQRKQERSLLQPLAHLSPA

[18] = target: CRX (Homo sapiens, UniProt O43186 26-111)
CRX (Homo sapiens, UniProt O43186 26-111), sequence (O43186 26-111): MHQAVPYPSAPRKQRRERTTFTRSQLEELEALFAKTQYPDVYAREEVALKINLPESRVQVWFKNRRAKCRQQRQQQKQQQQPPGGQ

[19] = target: CRX (Homo sapiens, UniProt O43186 26-111, E42D)
CRX (Homo sapiens, UniProt O43186 26-111, E42D), sequence (O43186 26-111 E42D): as the sequence (O43186 26-111) above, with E17D counted along it

[20] = target: CRX (Homo sapiens, UniProt O43186 26-111, R41L)
CRX (Homo sapiens, UniProt O43186 26-111, R41L), sequence (O43186 26-111 R41L): as the sequence (O43186 26-111) above, with R16L counted along it

Sequence: AGCCTGGG
- binding signal [1]: 8.48 upbm affinity estimate (log intensity, higher = more binding, comparable within an allelic series)

Sequence: CGTCCCGC
- binding signal [2]: 8.81 upbm affinity estimate (log intensity, higher = more binding, comparable within an allelic series)
- binding signal [3]: 8.68 upbm affinity estimate (log intensity, higher = more binding, comparable within an allelic series)
- binding signal [4]: 8.86 upbm affinity estimate (log intensity, higher = more binding, comparable within an allelic series)
- binding signal [5]: 8.88 upbm affinity estimate (log intensity, higher = more binding, comparable within an allelic series)
- binding signal [6]: 8.79 upbm affinity estimate (log intensity, higher = more binding, comparable within an allelic series)
- binding signal [7]: 8.75 upbm affinity estimate (log intensity, higher = more binding, comparable within an allelic series)
- binding signal [8]: 8.79 upbm affinity estimate (log intensity, higher = more binding, comparable within an allelic series)
- binding signal [9]: 8.8 upbm affinity estimate (log intensity, higher = more binding, comparable within an allelic series)
- binding signal [10]: 8.84 upbm affinity estimate (log intensity, higher = more binding, comparable within an allelic series)
- binding signal [11]: 8.8 upbm affinity estimate (log intensity, higher = more binding, comparable within an allelic series)
- binding signal [12]: 8.87 upbm affinity estimate (log intensity, higher = more binding, comparable within an allelic series)
- binding signal [13]: 6.64 upbm affinity estimate (log intensity, higher = more binding, comparable within an allelic series)
- binding signal [14]: 8.76 upbm affinity estimate (log intensity, higher = more binding, comparable within an allelic series)
- binding signal [15]: 6.65 upbm affinity estimate (log intensity, higher = more binding, comparable within an allelic series)
- binding signal [16]: 8.78 upbm affinity estimate (log intensity, higher = more binding, comparable within an allelic series)
- binding signal [17]: 6.67 upbm affinity estimate (log intensity, higher = more binding, comparable within an allelic series)

Sequence: TAAATTAA
- binding signal [13]: 11.2 upbm affinity estimate (log intensity, higher = more binding, comparable within an allelic series)
- binding signal [15]: 11 upbm affinity estimate (log intensity, higher = more binding, comparable within an allelic series)
- binding signal [17]: 7.74 upbm affinity estimate (log intensity, higher = more binding, comparable within an allelic series)

Sequence: CTCATTAA
- binding signal [13]: 11 upbm affinity estimate (log intensity, higher = more binding, comparable within an allelic series)
- binding signal [15]: 10.6 upbm affinity estimate (log intensity, higher = more binding, comparable within an allelic series)
- binding signal [17]: 7.48 upbm affinity estimate (log intensity, higher = more binding, comparable within an allelic series)

Sequence: GACTCGGC
- binding signal [1]: 9.17 upbm affinity estimate (log intensity, higher = more binding, comparable within an allelic series)

Sequence: GACGCCGC
- binding signal [18]: 8.08 upbm affinity estimate (log intensity, higher = more binding, comparable within an allelic series)
- binding signal [19]: 8.14 upbm affinity estimate (log intensity, higher = more binding, comparable within an allelic series)
- binding signal [20]: 8.18 upbm affinity estimate (log intensity, higher = more binding, comparable within an allelic series)

Sequence: CAGGACCC
- binding signal [18]: 8.22 upbm affinity estimate (log intensity, higher = more binding, comparable within an allelic series)
- binding signal [19]: 8.19 upbm affinity estimate (log intensity, higher = more binding, comparable within an allelic series)
- binding signal [20]: 8.24 upbm affinity estimate (log intensity, higher = more binding, comparable within an allelic series)

Sequence: AATCATTA
- binding signal [18]: 10.5 upbm affinity estimate (log intensity, higher = more binding, comparable within an allelic series)
- binding signal [19]: 10.3 upbm affinity estimate (log intensity, higher = more binding, comparable within an allelic series)
- binding signal [20]: 9.82 upbm affinity estimate (log intensity, higher = more binding, comparable within an allelic series)

Sequence: CGAGGGTC
- binding signal [18]: 8.26 upbm affinity estimate (log intensity, higher = more binding, comparable within an allelic series)
- binding signal [19]: 8.34 upbm affinity estimate (log intensity, higher = more binding, comparable within an allelic series)
- binding signal [20]: 8.26 upbm affinity estimate (log intensity, higher = more binding, comparable within an allelic series)

Sequence: GCCCAGAC
- binding signal [18]: 8.35 upbm affinity estimate (log intensity, higher = more binding, comparable within an allelic series)
- binding signal [19]: 8.45 upbm affinity estimate (log intensity, higher = more binding, comparable within an allelic series)
- binding signal [20]: 8.39 upbm affinity estimate (log intensity, higher = more binding, comparable within an allelic series)

Sequence: GATCATTA
- binding signal [18]: 10.8 upbm affinity estimate (log intensity, higher = more binding, comparable within an allelic series)
- binding signal [19]: 10.7 upbm affinity estimate (log intensity, higher = more binding, comparable within an allelic series)
- binding signal [20]: 10.4 upbm affinity estimate (log intensity, higher = more binding, comparable within an allelic series)

Sequence: GCGCAGCC
- binding signal [2]: 8.75 upbm affinity estimate (log intensity, higher = more binding, comparable within an allelic series)
- binding signal [3]: 8.82 upbm affinity estimate (log intensity, higher = more binding, comparable within an allelic series)
- binding signal [4]: 8.75 upbm affinity estimate (log intensity, higher = more binding, comparable within an allelic series)
- binding signal [5]: 8.87 upbm affinity estimate (log intensity, higher = more binding, comparable within an allelic series)
- binding signal [6]: 8.77 upbm affinity estimate (log intensity, higher = more binding, comparable within an allelic series)
- binding signal [7]: 8.72 upbm affinity estimate (log intensity, higher = more binding, comparable within an allelic series)
- binding signal [8]: 8.74 upbm affinity estimate (log intensity, higher = more binding, comparable within an allelic series)
- binding signal [9]: 8.7 upbm affinity estimate (log intensity, higher = more binding, comparable within an allelic series)
- binding signal [10]: 8.82 upbm affinity estimate (log intensity, higher = more binding, comparable within an allelic series)
- binding signal [11]: 8.78 upbm affinity estimate (log intensity, higher = more binding, comparable within an allelic series)
- binding signal [12]: 8.72 upbm affinity estimate (log intensity, higher = more binding, comparable within an allelic series)
- binding signal [14]: 8.73 upbm affinity estimate (log intensity, higher = more binding, comparable within an allelic series)
- binding signal [16]: 8.7 upbm affinity estimate (log intensity, higher = more binding, comparable within an allelic series)

Sequence: ACTAATGG
- binding signal [13]: 9.71 upbm affinity estimate (log intensity, higher = more binding, comparable within an allelic series)
- binding signal [15]: 9.39 upbm affinity estimate (log intensity, higher = more binding, comparable within an allelic series)
- binding signal [17]: 7.3 upbm affinity estimate (log intensity, higher = more binding, comparable within an allelic series)

Sequence: GGCCCCCC
- binding signal [2]: 8.65 upbm affinity estimate (log intensity, higher = more binding, comparable within an allelic series)
- binding signal [3]: 8.57 upbm affinity estimate (log intensity, higher = more binding, comparable within an allelic series)
- binding signal [4]: 8.65 upbm affinity estimate (log intensity, higher = more binding, comparable within an allelic series)
- binding signal [5]: 8.56 upbm affinity estimate (log intensity, higher = more binding, comparable within an allelic series)
- binding signal [6]: 8.73 upbm affinity estimate (log intensity, higher = more binding, comparable within an allelic series)
- binding signal [7]: 8.77 upbm affinity estimate (log intensity, higher = more binding, comparable within an allelic series)
- binding signal [8]: 8.57 upbm affinity estimate (log intensity, higher = more binding, comparable within an allelic series)
- binding signal [9]: 8.61 upbm affinity estimate (log intensity, higher = more binding, comparable within an allelic series)
- binding signal [10]: 8.85 upbm affinity estimate (log intensity, higher = more binding, comparable within an allelic series)
- binding signal [11]: 8.73 upbm affinity estimate (log intensity, higher = more binding, comparable within an allelic series)
- binding signal [12]: 8.56 upbm affinity estimate (log intensity, higher = more binding, comparable within an allelic series)
- binding signal [14]: 8.69 upbm affinity estimate (log intensity, higher = more binding, comparable within an allelic series)
- binding signal [16]: 8.78 upbm affinity estimate (log intensity, higher = more binding, comparable within an allelic series)

Sequence: CTAATGAC
- binding signal [1]: 11.7 upbm affinity estimate (log intensity, higher = more binding, comparable within an allelic series)

Sequence: GCCGCTCC
- binding signal [2]: 9.16 upbm affinity estimate (log intensity, higher = more binding, comparable within an allelic series)
- binding signal [3]: 8.94 upbm affinity estimate (log intensity, higher = more binding, comparable within an allelic series)
- binding signal [4]: 9.15 upbm affinity estimate (log intensity, higher = more binding, comparable within an allelic series)
- binding signal [5]: 8.87 upbm affinity estimate (log intensity, higher = more binding, comparable within an allelic series)
- binding signal [6]: 9.07 upbm affinity estimate (log intensity, higher = more binding, comparable within an allelic series)
- binding signal [7]: 9.12 upbm affinity estimate (log intensity, higher = more binding, comparable within an allelic series)
- binding signal [8]: 8.99 upbm affinity estimate (log intensity, higher = more binding, comparable within an allelic series)
- binding signal [9]: 9.14 upbm affinity estimate (log intensity, higher = more binding, comparable within an allelic series)
- binding signal [10]: 9.17 upbm affinity estimate (log intensity, higher = more binding, comparable within an allelic series)
- binding signal [11]: 9.12 upbm affinity estimate (log intensity, higher = more binding, comparable within an allelic series)
- binding signal [12]: 9.06 upbm affinity estimate (log intensity, higher = more binding, comparable within an allelic series)
- binding signal [14]: 9.12 upbm affinity estimate (log intensity, higher = more binding, comparable within an allelic series)
- binding signal [16]: 9.09 upbm affinity estimate (log intensity, higher = more binding, comparable within an allelic series)

Sequence: TAATGATA
- binding signal [13]: 9.99 upbm affinity estimate (log intensity, higher = more binding, comparable within an allelic series)
- binding signal [15]: 9.25 upbm affinity estimate (log intensity, higher = more binding, comparable within an allelic series)
- binding signal [17]: 7.61 upbm affinity estimate (log intensity, higher = more binding, comparable within an allelic series)
